Bioassay records deposited in PubChem BioAssay by ICCB-Longwood Screening Facility, Harvard Medical School.
MenB inh – M. tuberculosis MenB inhibitors, primary screen, biochemical, absorbance | 1,4-dihydroxy-2-naphthoyl-CoA synthase (Mycobacterium tuberculosis (strain ATCC 25618 / … | MenB enzyme assay, absorbance read-out | inhibition, % (concentration not given with the values) | hit rate 0.43% among 100,000 | AID 540299, 2011; in the data active = inhibition above about 21%, passing the limit was not always enough
AID504770 – growth inhibition of E. coli YBA685, primary screen, V. cholerae RctB inhibitors; E. coli YBA685 rctB-dependent plasmid, OD600 growth, 3 h; stronger effect = lower value; z-score (test concentration not listed); hit rate 0.27% among 130,000; AID 504770, 2011; in the data active = z-score below about -2, passing the limit was not always enough
MbtI inh – MbtI salicylate synthase inhibitors, primary screen, biochemical, fluorescence intensity; P9WFX0; purified MbtI enzyme, fluorescence intensity read-out; inhibition, % (concentration not given with the values); hit rate 0.89% among 100,000; in the data active = inhibition mostly above about 56%, no sharp cut-off; inactive = mostly below about 77%
Target sequence (P9WFX0 whole entry, looked up): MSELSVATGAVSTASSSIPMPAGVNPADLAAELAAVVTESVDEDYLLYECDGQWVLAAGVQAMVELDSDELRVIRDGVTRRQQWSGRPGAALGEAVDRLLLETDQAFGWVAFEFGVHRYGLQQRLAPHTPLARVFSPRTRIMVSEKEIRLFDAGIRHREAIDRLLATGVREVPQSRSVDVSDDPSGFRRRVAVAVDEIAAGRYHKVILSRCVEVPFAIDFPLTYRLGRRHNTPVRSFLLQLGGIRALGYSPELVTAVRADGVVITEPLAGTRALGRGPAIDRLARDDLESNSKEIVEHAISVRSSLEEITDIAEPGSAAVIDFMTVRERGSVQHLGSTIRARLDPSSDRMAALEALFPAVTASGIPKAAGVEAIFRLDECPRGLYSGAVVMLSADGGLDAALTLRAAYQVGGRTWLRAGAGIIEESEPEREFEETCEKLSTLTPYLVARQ
Polio RdRp inh – poliovirus RdRp elongation inhibitors, primary screen, biochemical, fluorescence polarization, total intensity; Genome polyprotein (Poliovirus type 1 (strain Mahoney)), P03300; hit rate 0.66% among 150,000; AID 588519, 2011; poliovirus polymerase elongation; stronger effect = lower value; % elongation, % (compound at 16.7 µg/mL); in the data active = % elongation below about 90%
Active calls of the source: *. An excerpt weighted towards active compounds, which were near 1.5% of everything screened.

What do the screens show for `CCOC(=O)c1sc(C)c2c(=O)[nH]c(-c3ccc(SC)cc3)nc12`?
AID504770: -0.8; MbtI inh: 64*

Results for N/C(Cc1nc2ccccc2[nH]1)=N\O ?
MenB inh: 44*; AID504770: -0.3; MbtI inh: -3; Polio RdRp inh: 106

How did Cc1c(C(=O)OC2CCOC2=O)oc2c1ccc1ccccc12 (stereo not given) do in these assays?
MenB inh: -10; AID504770: 0.8; MbtI inh: 102; Polio RdRp inh: 107

Results for CC1COc2c(N3CCN(C)CC3)c(F)cc3c(=O)c(C(=O)O)cn1c23 (stereo not given) ?
MenB inh: -11; AID504770: -5.2*; MbtI inh: -25; Polio RdRp inh: 104

What do the screens show for `O=C(O)C1CC1c1ccccc1` (stereo not given)?
MenB inh: -34; AID504770: -0.35; MbtI inh: -10; Polio RdRp inh: 99

What do the screens show for `CCn1c(COc2ccc(C)cc2)nnc1SCC(=O)N1CCCc2ccccc21`?
MenB inh: 23; AID504770: 0.95; MbtI inh: 1; Polio RdRp inh: 99

How did COC(=O)CN1C(=S)N(C)C(=O)/C1=C/c1ccco1 do in these assays?
MenB inh: inactive; AID504770: -0.85; MbtI inh: 19; Polio RdRp inh: 105

Results for CCOC(=O)c1sc(=N)n(CC(=O)c2ccc(F)cc2)c1C ?
MenB inh: -7; AID504770: 1.9; MbtI inh: 10; Polio RdRp inh: 1.0*

What do the screens show for `O=S1(=O)N=C(O)c2ccccc21`?
MenB inh: 5; AID504770: 1.9; MbtI inh: 9; Polio RdRp inh: 99

What do the screens show for `Cc1ccc(-c2csc(Nc3ccc(C(=O)O)cc3)n2)c(C)c1`?
MenB inh: -20; AID504770: 0.3; Polio RdRp inh: 90*

Results for CCc1cccc(NC(=O)Nc2cn(C)c(=O)c3ccccc23)c1 ?
Polio RdRp inh: 79*

Results for Cc1cc(NS(=O)(=O)c2ccc(Cl)s2)no1 ?
AID504770: 1.5

How did COC(=O)CN1C(=O)C(OC(C)=O)S(=O)c2ccccc21 (stereo not given) do in these assays?
AID504770: 1.6; MbtI inh: 4

What do the screens show for `O=C(CSc1ccc2ccccc2c1)NCCc1ccc(O)c(O)c1`?
AID504770: -0.3; MbtI inh: 93*; Polio RdRp inh: 100

Results for O=C1C=CC(=NS(=O)(=O)c2ccc(C(=O)O)cc2)C=C1 ?
MenB inh: 13; AID504770: -0.55; MbtI inh: 91*; Polio RdRp inh: 99

How did Cc1ccc(S(=O)(=O)Nc2cc(Sc3ncn[nH]3)c(O)cc2C)cc1 do in these assays?
MenB inh: 3; AID504770: 0.7; MbtI inh: 54*; Polio RdRp inh: 111

Results for C/C(=N\O)c1ccc(O)cc1O ?
MenB inh: -11; AID504770: -0.05; MbtI inh: 7; Polio RdRp inh: 106

How did CO/N=C(\C(=O)NC1C(=O)N2C(C(=O)OCOC(=O)C(C)(C)C)=C(/C=C\c3scnc3C)CSC12)c1csc(N)n1 (stereo not given) do in these assays?
MenB inh: -1; AID504770: -0.1; MbtI inh: -15; Polio RdRp inh: 100

What do the screens show for `Cn1c(=NC(=O)C2Cc3ccccc3CN2C(=O)c2ccco2)sc2ccccc21` (stereo not given)?
MenB inh: -31; AID504770: -1.4; MbtI inh: 95; Polio RdRp inh: 102

What do the screens show for `N#CCOC(=O)c1cc(=O)c2ccccc2o1`?
MenB inh: 2; AID504770: 0.25; MbtI inh: -13; Polio RdRp inh: 74*

What do the screens show for `O=C1CSc2sc(=S)sc2S1`?
MenB inh: -121; AID504770: -0.8; MbtI inh: 47; Polio RdRp inh: 88*

What do the screens show for `Cc1noc(C)c1-n1sc(=O)n(CC2CC2)c1=O`?
MenB inh: 15; AID504770: -0.8; MbtI inh: 99*; Polio RdRp inh: 93

How did COC(=O)c1cccc(N2C(=O)C3C4C=CC(C)(O4)C3C2=O)c1 (stereo not given) do in these assays?
MenB inh: -5; AID504770: -0.65; MbtI inh: 99*; Polio RdRp inh: 101

What do the screens show for `COc1ccc(Cn2c(=O)c3ccccc3n3c(-c4ccccc4O)nnc23)cc1`?
MenB inh: -13; AID504770: 1.1; MbtI inh: -12; Polio RdRp inh: 106

How did CC1(C)CC(=O)C=C(NNc2ccccn2)C1 do in these assays?
MenB inh: -78; AID504770: -0.55; MbtI inh: 58*; Polio RdRp inh: 101

What do the screens show for `CC(C)(O)/C(=C\C#N)n1c(=O)oc2ccccc21`?
MenB inh: -15; AID504770: -0.15; MbtI inh: -3; Polio RdRp inh: 101

What do the screens show for `O=C1C(NS(=O)(=O)c2ccccc2)=C/C(=N\S(=O)(=O)c2ccc(F)cc2)c2ccccc21`?
MenB inh: 0; AID504770: -0.85; MbtI inh: -2; Polio RdRp inh: 78*

Results for COc1ccc(N2CCN(C(=O)c3oc4ccc(Br)cc4c3C)CC2)cc1 ?
MenB inh: -12; AID504770: -0.65; MbtI inh: -3; Polio RdRp inh: 101

What do the screens show for `CCOC(=O)c1cc(-c2ccc(C#N)cc2)nn1-c1ccc(S(N)(=O)=O)cc1`?
MenB inh: -6; AID504770: 0.1; MbtI inh: 0; Polio RdRp inh: 105

What do the screens show for `O=C1CC(=O)CC2(CCCC2)C1`?
MenB inh: -132; AID504770: 0.5; MbtI inh: 8; Polio RdRp inh: 95

What do the screens show for `Cc1noc(C)c1S(=O)(=O)N(C)c1ccc(Br)cc1`?
MenB inh: -15; AID504770: -0.9; MbtI inh: -2; Polio RdRp inh: 100

Results for CCCC(C)C1C(C#N)=C(N)Oc2cc(N)ccc21 (stereo not given) ?
MenB inh: -2; AID504770: 0.6; MbtI inh: 8; Polio RdRp inh: 106

What do the screens show for `COC(=O)c1cn(CC(=O)N2c3ccccc3CC2C)c2ccccc12` (stereo not given)?
MenB inh: -43; AID504770: -0.65; MbtI inh: -23; Polio RdRp inh: 103

How did O=C1NC(=S)NC(=O)C1=Cc1ccco1 do in these assays?
MenB inh: -33; AID504770: -2; MbtI inh: 52; Polio RdRp inh: 101

Results for CN(C)c1ccc(NC(=S)NC2CCCCC2)cc1 ?
MenB inh: -15; AID504770: -0.95; MbtI inh: 0; Polio RdRp inh: 102

Results for O=C(Cc1nc2ccccc2[nH]1)Oc1ccccc1 ?
MenB inh: 7; AID504770: -1.6; Polio RdRp inh: 75*

How did Cc1ccc(S(=O)(=O)c2[nH]c(-c3ccccc3)nc2SCCC(=O)O)cc1 do in these assays?
Polio RdRp inh: 110

What do the screens show for `N[C@@H]1C[C@H]1c1ccccc1`?
MenB inh: 36*; MbtI inh: 6; Polio RdRp inh: 99

How did O=C(O)C1C2C=CC(C2)C1C(=O)NCc1cccs1 (stereo not given) do in these assays?
MenB inh: 23*; AID504770: -0.35; MbtI inh: -17; Polio RdRp inh: 99

How did O=C1Nc2ccccc2C(=O)C1(O)O do in these assays?
MenB inh: 43*; AID504770: 1.6; MbtI inh: -5; Polio RdRp inh: 103
